Measurements published in PubChem BioAssay (Tox21).
Inconclusive results are not listed. A number with no mark means an inactive call. Active and inactive are the calls of the source. Calls come from the whole dose curve; as a rule, active = well fitted cell-killing curve with a large enough effect in the repeat runs; inconclusive = weak or mixed curves; inactive = no such curve, though single readings can be large or run the other way.
% is set by controls: 0 for no effect and ±100 for the full control effect.

Test: qHTS assay to identify small molecule agonists of the peroxisome proliferator-activated receptor delta (PPARd) signaling pathway - cell viability counter screen (AID 743211); note: nearly all actives have a fitted effect of over 55% in size
Settings: PPARd-bla HEK293H viability, CellTiter-Glo luminescence, 17 h; series mostly up to 62.6 µM; activity change, negative = cytotoxicity: at the top concentration
Source text: U.S. Tox21 Program National Center for Advancing Translational Sciences [NCATS] NIH Chemical Genomics Center [NCGC] U.S. Environmental Protection Agency [EPA] National Institutes of Environmental Health Sciences [NIEHS] National Toxicology Program [NTP] U.S. Food and Drug Administration [FDA] Tox21 Assay Overview: The peroxisome proliferator-activated receptors (PPARs) are lipid-activated transcription factors of the nuclear receptor superfamily with three distinct subtypes namely PPAR alpha, PPAR delta (PPARd) and PPAR gamma. All these subtypes heterodimerizes with Retinoid X receptor (RXR) and have different physiological functions. […] To identify the compounds that activate PPAR-delta signaling, GeneBLAzer PPAR delta UAS-bla HEK293H cell line (Invitrogen, Carlsbad, CA, USA) containing a beta-lactamase reporter gene under the control of an Upstream Activator Sequence (UAS) was used to screen the Tox21 compound library. The cytotoxicity of the Tox21 compound library against the PPARd-bla cell line was tested in parallel by measuring the cell viability using CellTiter-Glo assay (Promega, Madison, WI) in the same wells.
Tox21 Assay Protocol Summary: PPARd-bla cells were dispensed at 3000 cells/6uL/well in 1536-well black wall/clear bottom plates using a Multidrop Combi (Thermo Fisher Scientific, Waltham, MA) dispenser. After the assay plates were incubated at 37 C and 5% CO2 for 5 h, 23 nL of compounds dissolved in DMSO, positive controls or DMSO only was transferred to the assay plate by a Pintool station (Kalypsys, San Diego, CA). The assay plates were incubated at 37C for 17 h. After 1 uL of LiveBLAzerTM B/G FRET substrate was added using a Bioraptr Flying Reagent Dispenser (FRD) workstation (Beckman Coulter, Indianapolis, IN, USA), the plates were incubated at room temperature for 2 h, and fluorescence intensity was measured by an Envision plate reader (PerkinElmer, Shelton, CT). For cell viability readout that measures cytotoxicity, 3 ul/well of CellTiter-Glo reagent was added into the assay plates using a Bioraptr FRD. After 30 min incubation at room temperature, the luminescence intensity in the plates was measured using a ViewLux plate reader (PerkinElmer).
With `O=C(O)c1ccccn1` the outcome was “inactive”. In the case of `Clc1ccc(Cl)cc1`, the outcome is reported as “inactive”. In the case of `CCCCN(CC)C(=O)SCCC`, the outcome is reported as “inactive”. With `CNC(=O)Oc1ccccc1OC(C)C` the outcome was “inactive”. In the case of `O=S(=O)(c1ccc(Cl)cc1)c1cc(Cl)c(Cl)cc1Cl`, the outcome is reported as “inactive”. For `CC(C)C#N`, the outcome was “inactive”. With `CCCCN(CCCC)SN(C)C(=O)Oc1cccc2c1OC(C)(C)C2` the “activity change, negative = cytotoxicity” value was -5.58% [at 81.1 µM]. For `CCC[N+](=O)[O-]`, the outcome was “inactive”. With `CCOC(=O)c1ccccc1C(=O)OCC` the outcome was “inactive”. With `COc1ccc2c3c1O[C@H]1[C@@H](O)C=C[C@H]4[C@@H](C2)N(C)CC[C@@]341` the “activity change, negative = cytotoxicity” value was -17.8% [at 81.1 µM]. In the case of `CN=C=S`, the outcome is reported as “inactive”. In the case of `O=[N+]([O-])c1ccc(Oc2ccc(Cl)cc2Cl)cc1`, the outcome is reported as “inactive”. For `C1CN2CCN1CC2`, the outcome was “inactive”. In the case of `CN(C)CCO`, the outcome is reported as “inactive”. In the case of `CCN(CC)CCO`, the outcome is reported as “inactive”. With `CC(C#N)CCC#N` (stereo not given) the outcome was “inactive”. For `O=C(NC(=O)c1c(F)cccc1F)Nc1cc(Cl)c(OC(F)(F)C(F)C(F)(F)F)cc1Cl` (stereo not given), the “activity change, negative = cytotoxicity” value was -8.54%. For `CCCN(CCC)N=O`, the outcome was “inactive”. In the case of `Cc1cc(-c2cc(C)c(N)c(C)c2)cc(C)c1N`, the “activity change, negative = cytotoxicity” value is reported as 2.39%. For `O=c1[nH]c2ccccc2c(=O)o1`, the outcome was “inactive”. With `CC(C)C1(C)N=C(c2nc3ccccc3cc2C(=O)O)NC1=O` (stereo not given) the outcome was “inactive”. In the case of `Cc1cccc([N+](=O)[O-])c1`, the outcome is reported as “inactive”. For `Oc1ccccc1Cl`, the outcome was “inactive”. With `CC(C)OC(=O)Nc1cccc(Cl)c1` the outcome was “inactive”. In the case of `CC(C)OC(=O)Nc1ccccc1`, the outcome is reported as “inactive”. With `ClCCBr` the outcome was “inactive”. In the case of `CC(C)(C)OOC(=O)c1ccccc1`, the outcome is reported as “inactive”. With `CCC12COCN1COC2` the outcome was “inactive”. With `O=NN1CCCCCCC1` the “activity change, negative = cytotoxicity” value was -3.01%. For `COP(N)(=O)SC` (stereo not given), the outcome was “inactive”. For `OCCN(CCO)CCO`, the outcome was “inactive”. For `O=NN1CCCC1`, the outcome was “inactive”. For `ClCc1cccnc1`, the outcome was “inactive”. In the case of `Nc1ccc(Oc2ccc(N)cc2)cc1`, the outcome is reported as “inactive”. For `CC1OC(C)OC(C)O1` (stereo not given), the outcome was “inactive”. With `CCOP(=S)(OCC)Oc1cnc2ccccc2n1` the outcome was “inactive”. With `CN1C(=O)CN=C(c2ccccc2)c2cc(Cl)ccc21` the outcome was “inactive”. With `Nc1ccccc1C(=O)O` the outcome was “inactive”. For `Nc1ccc(Cc2ccc(N)cc2)cc1`, the outcome was “inactive”. With `CN(N=O)c1ccccc1` the outcome was “inactive”.
